Source: PubChem (National Center for Advancing Translational Sciences (NCATS))
SARS PLpro yeast: blocks SARS-CoV papain-like protease in a yeast assay; S. cerevisiae expressing SARS-CoV PLpro, growth rescue; Potency, µM (series often up to 32.9 µM), usual class: activators; 0.19% of 330,000 active; AID 485353; calls by dose curve; further: nearly all actives have a fitted effect of over 55% in size
MARV entry inh: blocks Marburg virus binding to or entry into cells; Potency, µM (doses to about 37.8 µM), usual class: inhibitors; Marburg virus pseudotyped entry inhibition, cell reporter; 1.8% of 300,000 active; calls by dose curve; tested in HEK293 cells
HCMV inh: blocks human cytomegalovirus replication | 4.5% of 410,000 active | AID 1259415 | HFF cells, HCMV-luciferase reporter, 72 h; hits give low values | activity change, negative = inhibition, % at 57.5 µM; in the data active means activity change below about -60%; inconclusive means no clear call, values can overlap the other calls; inactive means above about -39%
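Steps: HFFs plated, 16 h 37C; compounds added; HCMV-luciferase added to MOI 1 PFU/cell; 72 h 37C; OneGlo reagent, 5 min room temperature; luminescence read, normalized to controls.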
HCV inh: inhibitors of hepatitis C virus infection; Huh7.5.1 HCVcc-Cre infection, luciferase reporter, 44 h; Potency, µM (series often up to 41.8 µM), most hits filed as inhibitors; 3.4% of 340,000 active; AID 651820
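After 44 h co-culture of compound, cells and HCVcc-Cre (~0.5 moi), substrate is added for 15 min at room temperature and luciferase measured over 15 sec. Cells were seeded at 1,000/well and pre-cultured 4 h.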
FMDV antiviral: blocks foot and mouth disease virus; FMDV antiviral cell-based qHTS; Potency, µM (series often up to 57.9 µM), hits mostly inhibitors; 1.2% of 410,000 active; calls by dose curve; tested in HEK293T cells; further: read-out not given here; nearly all actives have a fitted effect of over 45% in size
Lassa entry inh: Lassa virus entry inhibition. Lassa virus pseudotype entry inhibition, cell reporter. Potency, µM (doses to about 37.9 µM), usual class: inhibitors. 1.2% of 300,000 active. AID 540256; calls by dose curve; tested in HEK293 cells; further: nearly all actives have a fitted effect of over 50% in size
HCV confirm: HCV inhibition, cherry-pick confirmation. shares compounds with HCV inh. HCVcc-Cre infectious virus cell assay, luciferase, inhibition. Potency, µM (highest dose often 41.8 µM), usual class: inhibitors. 78% of 640 active. AID 720575; further: nearly all actives have a fitted effect of over 80% in size
HCV cytotox: host cell cytotoxicity counter-screen for HCV inhibitors | Potency, µM (titrated, usually from 41.8 µM), most hits filed as inhibitors | 22% of 640 active | HCV host cell line cytotoxicity counterscreen | shares compounds with HCV inh;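 further: 44 h compound exposure; nearly all actives have a fitted effect of over 55% in size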
Each line names hits and unclear results; the compound was inactive in the other large screens (follow-up assays come after a bar, where shown). Only some compounds are listed: those with a hit (about 8% of all), similar ones and a draw of the others. Unless noted, the call rests on the fitted dose curve; in most records, active means well fitted curve in the direction sought with a large enough effect; inconclusive means small, poorly fitted or top-dose-only effect, or another doubt; inactive means no such curve, though single readings can be large; an effect the other way counts as inactive or inconclusive.

COc1ccc(NC(=O)c2cc(-c3cc(C)cc(C)c3O)n[nH]2)cc1Cl	MARV entry inh inconclusive, HCV inh 8.9µM, FMDV antiviral inconclusive | HCV confirm 14µM | HCV cytotox inconclusive
C[C@@H](CSc1ccc(Br)cc1)CN1CC[C@H](NC(=O)OCc2ccccc2)CCC1=O	HCV inh 4.5µM, FMDV antiviral 25µM (no result: MARV entry inh, Lassa entry inh) | HCV confirm 14µM | HCV cytotox inactive
Cc1nc(C)c(-c2ccc(SCc3ccc(Cl)cc3)nn2)s1	HCV inh inconclusive (no result: MARV entry inh, Lassa entry inh)
COc1cc(OC)c(NC(=O)C(=O)CC(=O)c2ccc(C)cc2C)cc1Cl	MARV entry inh inconclusive, HCV inh 3.5µM, Lassa entry inh 8.2µM | HCV confirm 14µM | HCV cytotox inactive
Cc1cn2c(=O)c(S(=O)(=O)Nc3ccc(N4CCOCC4)cc3)c(C)nc2s1	none (no result: SARS PLpro yeast, MARV entry inh, HCV inh)
COC(=O)c1cn(-c2ccccc2)nc1-c1ccc(OC)c(OC)c1	HCV inh 7.9µM (no result: MARV entry inh, Lassa entry inh) | HCV confirm 14µM | HCV cytotox inactive
COc1ccc(O)c(CN2CCC3(CCC(CNC(=O)c4ccccc4)O3)CC2)c1 (centres undefined)	none (no result: SARS PLpro yeast, MARV entry inh, HCMV inh, HCV inh, Lassa entry inh)
CCOc1ccc(NC(=O)CN(C)Cc2cc(=O)n3c(-c4ccccc4)csc3n2)cc1OCC	HCV inh 6.3µM | HCV confirm inconclusive | HCV cytotox inactive
CCOc1ccccc1NC(=O)Cn1c(=O)oc2cc(S(=O)(=O)NCc3ccccc3)ccc21	HCMV inh inconclusive (no result: SARS PLpro yeast, MARV entry inh, HCV inh)
O=C(Nc1ccc(S(=O)(=O)N2CCCC2)cc1)c1ccc(CN2CCc3ccccc3C2)cc1	MARV entry inh inconclusive, HCV inh 7.1µM, FMDV antiviral inconclusive, Lassa entry inh inconclusive (no result: HCMV inh) | HCV confirm 0.63µM | HCV cytotox 1µM
CCCc1cc2c(=O)c(-c3ccc4c(c3)OCCO4)c(C)oc2cc1OS(C)(=O)=O	HCMV inh inconclusive, HCV inh 2.2µM, FMDV antiviral inconclusive | HCV confirm 11µM | HCV cytotox inactive
COc1cccc(-c2nc(NCc3cnc(C)cn3)c3ccccc3n2)c1	none (no result: SARS PLpro yeast, MARV entry inh, HCMV inh, HCV inh, Lassa entry inh)
Cc1ccccc1-c1nc(CN2CCC(C(=O)NCCCN3CC(C)CC(C)C3)CC2)c(C)o1 (centres undefined)	MARV entry inh inconclusive, HCV inh 1.3µM, Lassa entry inh inconclusive | HCV confirm 1.4µM | HCV cytotox inconclusive
CC(C)CCNC(=O)C(c1ccco1)N(CC1CCCO1)C(=O)Cn1nnc2ccccc21 (centres undefined)	none
CCn1c(SCC(=O)c2ccccc2)nc2c(c1=O)SC(C)C2 (centres undefined)	HCV inh inconclusive, Lassa entry inh inconclusive | HCV confirm inconclusive | HCV cytotox inactive
CCCCCCCCN1C(=O)[C@H](CC(=O)NCc2cccc3ccccc23)C[C@@]2(C(=O)OCC)CCC=C12	FMDV antiviral inconclusive (no result: SARS PLpro yeast, MARV entry inh, HCV inh, Lassa entry inh)
Cc1nc2ccccc2nc1CN1CCOc2ccc(C(C)(O)COc3ccccc3)cc2C1 (centres undefined)	none (no result: SARS PLpro yeast, MARV entry inh, HCMV inh, HCV inh, Lassa entry inh)
O=[N+]([O-])c1ccc(C[n+]2cc(-c3ccc(Cl)c(Cl)c3)n3c2CCCCC3)cc1	none (no result: MARV entry inh, Lassa entry inh)
Cc1ccc(-c2nc(SCC(=O)N3CCc4ccccc43)c3c(=O)n(C)c(=O)n(C)c3n2)cc1	none (no result: SARS PLpro yeast, MARV entry inh, HCV inh)
Cc1noc(C)c1C(=O)N1CCC2(CC1)CN(C(=O)Nc1cccc(F)c1)C2	none (no result: SARS PLpro yeast, MARV entry inh, HCMV inh, HCV inh, Lassa entry inh)
COc1ccc(/C=C2\CCCC3C2=NN(C(=O)COC(=O)CNC(=O)c2ccccc2)C3c2ccc(OC)cc2)cc1 (centres undefined)	MARV entry inh inconclusive, Lassa entry inh inconclusive
O=C(NCCCN1C(=O)c2ccccc2C1=O)OCc1ccccc1	none (no result: SARS PLpro yeast)
O=c1c(-c2nnc(SCc3ccc(Cl)cc3)o2)cccn1Cc1ccccc1	MARV entry inh inconclusive, HCMV inh inconclusive, HCV inh 3.5µM, Lassa entry inh inconclusive | HCV confirm 13µM | HCV cytotox inconclusive
CC(NC(=O)c1cc2c(=O)n3ccccc3nc2n(CC2CCCO2)c1=N)c1ccccc1 (centres undefined)	HCV inh 2.2µM (no result: Lassa entry inh) | HCV confirm 11µM | HCV cytotox inactive
N#C[C@H](c1ccccc1)C1CCN(C(=O)c2ccco2)CC1	none (no result: SARS PLpro yeast, MARV entry inh, HCV inh, FMDV antiviral, Lassa entry inh)
COc1ccc2c(c1)cc1c(=O)n(CC(=O)NCCc3ccccc3)nc(C)n12	none (no result: SARS PLpro yeast, HCV inh, Lassa entry inh)
N#Cc1ccccc1CSc1ccc(-c2nc3ccccc3[nH]2)cn1	MARV entry inh inconclusive, HCV inh 8.9µM (no result: FMDV antiviral) | HCV confirm inconclusive | HCV cytotox 14µM
N=c1c(C(=O)NCc2ccco2)cc2c(=O)n3ccccc3nc2n1Cc1ccccc1	MARV entry inh inconclusive, HCV inh 3.2µM | HCV confirm 3.5µM | HCV cytotox inconclusive
CCOc1cc(/C=C/C(=O)Nc2ccc(C(=O)NCCN(CC)CC)cc2)ccc1OCC(C)C	MARV entry inh 18µM, HCMV inh -114, HCV inh 3.2µM, FMDV antiviral inconclusive, Lassa entry inh inconclusive | HCV confirm 16µM | HCV cytotox 35µM
N=c1c(C(=O)NCc2ccc3c(c2)OCO3)cc2c(=O)n3ccccc3nc2n1Cc1cccnc1	HCV inh 6.3µM | HCV confirm 14µM | HCV cytotox inactive
Cc1cc(C)c(S(=O)(=O)Nc2ccc(-c3cn4ccccc4n3)cc2)c(C)c1	MARV entry inh inconclusive, HCMV inh inconclusive, HCV inh inconclusive | HCV confirm 22µM | HCV cytotox inactive
COc1cccc(NC(=O)Nc2ccc(Cc3ccncc3)cc2)c1	MARV entry inh inconclusive, HCMV inh inconclusive, HCV inh inconclusive | HCV confirm inconclusive | HCV cytotox inactive
COc1ccc2c(c1)CC/C=C(/c1ccccc1)CCO2	none (no result: SARS PLpro yeast, MARV entry inh, HCV inh, FMDV antiviral, Lassa entry inh)
CC(=O)Nc1ccc(Nc2cc(C(C)C)nc3c(-c4ccccc4)c(C)nn23)cc1	HCMV inh inconclusive, HCV inh 2.5µM, FMDV antiviral inconclusive (no result: MARV entry inh, Lassa entry inh) | HCV confirm 14µM | HCV cytotox inactive
CC(=O)N1c2ccc(S(=O)(=O)N3CCOCC3)cc2CC1C (centres undefined)	none
c1ccc(COc2ccc(OCCN3CCCC3)cc2)cc1	MARV entry inh inconclusive
c1cncc(-c2cc(NCc3cccs3)ncn2)c1	none (no result: SARS PLpro yeast, MARV entry inh, HCMV inh, HCV inh, Lassa entry inh)
CCOc1ccc(-c2ccc(SCC(=O)Nc3nnc(CC)s3)nn2)cc1	MARV entry inh inconclusive, HCV inh inconclusive (no result: Lassa entry inh)
CN1CCN(c2ccc(CNS(=O)(=O)Cc3cccc(C(F)(F)F)c3)cc2)CC1	SARS PLpro yeast inconclusive, HCMV inh inconclusive, HCV inh 5.6µM, FMDV antiviral inconclusive (no result: MARV entry inh, Lassa entry inh) | HCV confirm 5.6µM | HCV cytotox 2.5µM
Nc1nc(Cl)cc(N2CCC(c3cc(-c4ccc(Cl)cc4)n[nH]3)CC2)n1	MARV entry inh inconclusive, HCMV inh -104, HCV inh 4µM, FMDV antiviral 16µM, Lassa entry inh 6.5µM | HCV confirm 11µM | HCV cytotox inconclusive
CN1CCc2nc(SCC(=O)Nc3cccc(F)c3)c(C#N)c(-c3cccs3)c2C1	HCV inh inconclusive | HCV confirm inconclusive | HCV cytotox inactive
Cc1csc(N2CCN(c3cc4c(cc3Cl)nc(-c3ccncc3)n4CCCN3CCCC3)CC2)n1	HCV inh inconclusive, FMDV antiviral inconclusive (no result: MARV entry inh, Lassa entry inh) | HCV confirm 14µM | HCV cytotox inactive
